C diff growth – blocks growth of Clostridium difficile; Clostridium difficile clinical isolate growth, OD600, 24 h; stronger effect = lower value; growth activity, negative = inhibition, % at 16 µg/mL (by protocol); actives 0.25% (n = 86,000); AID 1259249;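 active = mean growth activity at or below -80% and every replicate also at or below -80%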
Large screens that a line does not name were inactive; ! = not active in a repeat. The full list was thinned out, with hits kept by preference.

O=C(C[C@H]1CC[C@H]2[C@@H](COC[C@@H](O)CN2C(=O)Nc2ccc(C(F)(F)F)cc2)O1)NCC1CCCCC1	C diff growth -101!
O=C(Nc1cccc(F)c1)N1CCCCN2[C@H](CO)[C@H](c3ccc(-c4ccncc4)cc3)[C@@H]2C1	none
Fc1ccc(-c2ccc(C3[C@@H]4CN(Cc5ccccc5)C[C@H]3N4)cc2)cc1 (some centres not stated)	C diff growth -94!
CN(C)C(=O)c1cccc(-c2ccc(C3[C@@H]4CN(Cc5ccc6c(c5)OCO6)C[C@H]3N4)cc2)c1 (some centres not stated)	none
CC=Cc1ccc2n(c1=O)C[C@H]1[C@H](CO)[C@@H](C(=O)NC3Cc4ccccc4C3)[C@@H]2N1C(C)=O (mixture of isomers)	none
C(=C\c1ccc(C2[C@@H]3CN(Cc4nccs4)C[C@H]2N3)cc1)/c1ccccc1 (some centres not stated)	none
CC(C)CC#Cc1ccc([C@H]2[C@@H](CO)N3CCCCN(C(=O)Nc4ccccc4)C[C@H]23)cc1	C diff growth -87
COc1ccc2c3c(n(C)c2c1)[C@H](CO)N(C(=O)C1CCC1)CC31CN(C(=O)CN(C)C)C1	none
CO[C@H]1CN(C)C(=O)c2cc(NC(=O)Nc3ccc(Cl)c(Cl)c3)ccc2OC[C@@H](C)NC[C@@H]1C	C diff growth -96
CCCNC(=O)N1CC2(CCN(Cc3ccccn3)CC2)c2c(n(C)c3cc(OC)ccc23)[C@H]1CO	none
COc1ccc(C#Cc2ccc([C@H]3[C@@H](CO)N4CCCCN(C(=O)Nc5ccc(F)cc5)C[C@H]34)cc2)cc1	none
CN(C)C(=O)c1cccc(-c2ccc(C3[C@@H]4CN(Cc5cncnc5)C[C@H]3N4)cc2)c1 (some centres not stated)	none
O=C(N[C@@H]1CC[C@H](CC(=O)N2CCC(Cc3ccccc3)CC2)O[C@H]1CO)c1cnccn1	none
C[C@H](CO)N1C[C@H](C)[C@@H](CN(C)Cc2ccncc2)Oc2ncc(C#CC3CCCC3)cc2C1=O	none
CN1C(=O)c2cc(NC(=O)Nc3ccc(Cl)cc3)ccc2OC[C@H]2O[C@@H](CC(=O)NCCN3CCCCC3)CC[C@@H]21	none
CO[C@@H]1CN(C)C(=O)c2cc(NC(=O)Nc3ccc(Cl)cc3)ccc2OC[C@H](C)NC[C@@H]1C	none
O=C(C[C@H]1CC[C@H]2[C@@H](COC[C@H](O)CN2C(=O)Nc2ccc(C(F)(F)F)cc2)O1)NCC1CCCCC1	none
CC(C)CC#Cc1ccc([C@@H]2[C@@H](CO)N3CCCCN(C(=O)Nc4ccccc4)C[C@@H]23)cc1	none
Fc1ccccc1CN1[C@@H]2CNC[C@H]1C2c1ccc(-c2ccccc2)cc1 (some centres not stated)	none
COc1cccc(NC(=O)C[C@H]2CC[C@H]3[C@H](COc4ccc(NC(=O)C5CCC5)cc4C(=O)N3C)O2)c1	none
Cc1cccc(-c2ccc(C3[C@@H]4CN(Cc5ccccc5F)C[C@H]3N4)cc2)c1 (some centres not stated)	C diff growth -98
CC(=O)N1Cc2cc(C(=O)NCc3cc(F)cc(F)c3)nc(-c3cccc(C4=CCCC4)c3)c2[C@H]1CCO	none
N#Cc1ccc(-c2ccc(C3[C@@H]4CN(C(=O)Nc5ccc(C(F)(F)F)cc5)C[C@H]3N4)cc2)cc1 (some centres not stated)	C diff growth -96!
C[C@@H]1CCCCO[C@@H](CN(C)C(=O)Nc2ccccc2)[C@H](C)CN([C@H](C)CO)C(=O)c2cc(NC(=O)Nc3ccc(C(F)(F)F)cc3)ccc2O1	none
COc1ccccc1CN1C[C@@H]2N[C@H](C1)C2c1ccc(/C=C/c2ccccc2)cc1 (some centres not stated)	C diff growth -90
COc1cccc(CN(C)C[C@@H]2OCc3ccccc3-c3c(n(C)c4ccccc34)C(=O)N([C@@H](C)CO)C[C@@H]2C)c1	none
CN1c2ccc(-c3ccccc3)cc2[C@@H]2[C@@H](CCN2S(=O)(=O)c2ccccc2F)[C@@H]1CO	none
C(=C\c1ccc(C2[C@@H]3CN(Cc4ccccn4)C[C@H]2N3)cc1)/c1ccccc1 (some centres not stated)	none
Cc1noc(C)c1NC(=O)Nc1ccc2c(c1)CC(=O)N([C@H](C)CO)C[C@H](C)[C@H](CN(C)C(=O)Nc1ccccc1)O2	none
C[C@H]1CN([C@@H](C)CO)S(=O)(=O)c2ccc(-c3ccccc3F)cc2O[C@@H]1CN(C)C	none
C[C@@H]1CCCCO[C@H](CN(C)C(=O)C2CCCCC2)[C@@H](C)CN([C@@H](C)CO)C(=O)c2cc(N(C)C)ccc2O1	none
CCCNC(=O)N1CC2(C1)[C@@H](c1ccccc1)[C@@H](CO)N2Cc1cccc(F)c1	none
COc1ccc2c3c([nH]c2c1)[C@H](CO)N(CC1CC1)CC31CCN(C(=O)c2ccc(F)cc2)CC1	none
C[C@@H]1CCCCO[C@@H](CN(C)CC2CCCCC2)[C@@H](C)CN([C@@H](C)CO)C(=O)c2cc(NC(=O)Nc3ccc(C(F)(F)F)cc3)ccc2O1	none
CCCN(C)C[C@H]1OCCCC[C@@H](C)Oc2ccc(NC(=O)Nc3ccc(C(F)(F)F)cc3)cc2C(=O)N([C@@H](C)CO)C[C@H]1C	C diff growth -107
C[C@H]1CN([C@@H](C)CO)C(=O)c2cc(NC(=O)Cn3cnnn3)ccc2O[C@@H]1CN(C)S(C)(=O)=O	none
CCC(=O)N1[C@@H]2c3cccc(=O)n3C[C@@H]2[C@@H](CO)[C@@H]1C(=O)N1CCc2ccccc2C1	none

From PubChem BioAssay
